GDH-TPI counter = GDH-TPI coupling enzyme inhibitors, primary screen, artefact control for M. tuberculosis FBA inhibitor project, biochemical, absorbance, full deck. GDH-TPI coupled enzyme counterscreen, NADH absorbance. inhibition, % at 4.8 µM. 360,000 tested, 1.2% active; in the data active means inhibition above about 30%;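 further: 0% = DMSO wells and 100% = wells lacking the enzyme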
Mtb betalactam = beta-lactam sensitization of Mtb H37Rv, H37Rv. M. tuberculosis H37Rv growth with meropenem, percent inhibition. inhibition, % at 25 µM. 330,000 tested, 0.27% active; call rule not given here;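 further: growth measured after seven days incubation then overnight dye step; 0% = bacteria only wells and 100% = bacteria with antibiotic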
Rv3671c protease = Rv3671c serine protease inhibitors, primary screen, biochemical, fluorescence polarization, M. tuberculosis H37Rv. inhibition, % at 5.96 µM. 320,000 tested, 0.048% active. AID 2606, 2010; in the data active means inhibition above about 38%;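 further: extracellular domain of Rv3671c used as enzyme; 0% = enzyme with DMSO and 100% = no enzyme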
RecA intein inh = Mtb RecA intein splicing inhibitors, primary screen, biochemical, fluorescence, HTS. 290,000 tested, 0.75% active. AID 2221, 2009. Protein RecA (Mycobacterium tuberculosis (strain ATCC 25618 / H37Rv)), P9WHJ3. inhibition, % (test concentration not listed). cell-free RecA intein splicing; in the data active means inhibition above about 30%;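 further: 0% = vehicle wells and 100% = reference inhibitor control wells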
Mtb FBA inh = Mtb FBA enzyme inhibitors, primary screen, biochemical, fluorescence, strain H37Rv | purified M. tuberculosis FBA, fluorescence read-out | 360,000 tested, 2.3% active | AID 588726, 2011 | inhibition, % at 1 µM | Fructose-bisphosphate aldolase (Mycobacterium tuberculosis (strain ATCC 25618 / H37Rv)), …; in the data active means inhibition above about 27%;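 further: 0% = vehicle and 100% = reference inhibitor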
Mtb UGM inh = M. tuberculosis UGM enzyme inhibitors, primary screen, biochemical, fluorescence polarization, single point. UDP-galactopyranose mutase (Mycobacterium tuberculosis (strain ATCC 25618 / H37Rv)), …. purified UGM, fluorescence polarization probe displacement. inhibition, % at 10 µM. 320,000 tested, 0.06% active. AID 504406, 2011; in the data active means inhibition above about 10%, passing the limit was not always enough
Target sequence (P9WIQ1 whole entry, looked up): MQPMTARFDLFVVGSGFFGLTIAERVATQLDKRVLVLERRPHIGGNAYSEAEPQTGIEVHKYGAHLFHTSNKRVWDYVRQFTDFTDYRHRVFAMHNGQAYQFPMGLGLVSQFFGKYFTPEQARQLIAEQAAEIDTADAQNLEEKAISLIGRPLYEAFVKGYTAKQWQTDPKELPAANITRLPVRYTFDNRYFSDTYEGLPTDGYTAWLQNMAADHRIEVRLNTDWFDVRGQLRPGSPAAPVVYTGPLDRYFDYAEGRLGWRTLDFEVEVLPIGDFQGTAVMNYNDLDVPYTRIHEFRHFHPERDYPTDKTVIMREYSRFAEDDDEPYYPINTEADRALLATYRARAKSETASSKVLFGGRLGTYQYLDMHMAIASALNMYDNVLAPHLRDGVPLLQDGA
* hit, by the source's call; ! = not confirmed by another sample. Compounds with a hit are over-represented: about 4% of the library has one in this group of screens.

Results for CCc1nc2ccc(C(=O)N(C)Cc3ccccc3)cn2c1N(CC)CCN(C)C ?
GDH-TPI counter: 4; Mtb FBA inh: -2

Results for CC(C)(C)c1cc(C(=O)CCN2CCOCC2)cc(C(C)(C)C)c1O ?
GDH-TPI counter: 7; Mtb betalactam: 67; Rv3671c protease: -5; RecA intein inh: 30*; Mtb FBA inh: -1; Mtb UGM inh: 4

How did COc1ccc(C(=O)N/C(=C/c2cccs2)c2nc3ccccc3[nH]2)cc1OC do in these assays?
GDH-TPI counter: 47*; Mtb betalactam: 5; Rv3671c protease: 2; RecA intein inh: 5; Mtb FBA inh: 3; Mtb UGM inh: -3

Results for O=C(O)COc1ccc2c(c1)O/C(=C\c1cccs1)C2=O ?
GDH-TPI counter: 42*; Mtb betalactam: 5; Rv3671c protease: -8; Mtb FBA inh: 5; Mtb UGM inh: 2

Results for CC(/C=N/NC(=O)c1sc(N)nc1C)=C\c1ccccc1 ?
GDH-TPI counter: 37*; Mtb betalactam: 2; Rv3671c protease: 6; RecA intein inh: -1; Mtb FBA inh: -4; Mtb UGM inh: -1

What do the screens show for `Cc1c2c(n3c(nc4ccccc43)c1C#N)N(CCCN(C)C)CC2`?
GDH-TPI counter: 7; Mtb betalactam: -4; Rv3671c protease: -1; RecA intein inh: inactive; Mtb FBA inh: 141*; Mtb UGM inh: 1

Results for S=C1SCN(Cc2ccccc2)CN1Cc1ccco1 ?
GDH-TPI counter: 6; Mtb FBA inh: 3

What do the screens show for `COc1ccc(O)c(CN2CCC(n3nccc3NC(=O)c3ccccc3Cl)CC2)c1`?
GDH-TPI counter: 0; Mtb betalactam: -8; RecA intein inh: -2; Mtb FBA inh: 1; Mtb UGM inh: 0

Results for CC(=O)c1ccc(Nc2nc(CN)cs2)cc1 ?
GDH-TPI counter: 21; Mtb FBA inh: 1

How did CCN(Cc1ccccc1)c1ccc(/C=N/NS(=O)(=O)c2ccc(C)c([N+](=O)[O-])c2)cc1 do in these assays?
GDH-TPI counter: 32*; Mtb betalactam: 2; Rv3671c protease: 1; RecA intein inh: 4; Mtb FBA inh: -4; Mtb UGM inh: 1

What do the screens show for `O=C(/C=C/c1ccco1)c1ccc(NC(=O)C23CC4CC(CC(C4)C2)C3)cc1`?
GDH-TPI counter: 2; Mtb betalactam: 100; Rv3671c protease: -56; RecA intein inh: 34*; Mtb FBA inh: 4; Mtb UGM inh: 4

What do the screens show for `COc1cc(SC)ccc1C(=O)NCC1CCCO1` (stereo not drawn)?
GDH-TPI counter: 7; Mtb betalactam: -11; Rv3671c protease: -2; RecA intein inh: -2; Mtb FBA inh: 2; Mtb UGM inh: -5

Results for COc1ccc(/C=N/NC(=O)c2nc(-c3ccccc3)n(-c3ccccc3)n2)c(O)c1 ?
GDH-TPI counter: 25; Mtb betalactam: -6; Rv3671c protease: 7; RecA intein inh: 1; Mtb FBA inh: 17; Mtb UGM inh: 1

How did O=S(=O)(Nc1ccc(-c2nc3cccnc3s2)cc1)c1cccs1 do in these assays?
GDH-TPI counter: 15; Mtb betalactam: 3; Rv3671c protease: -5; RecA intein inh: -14; Mtb FBA inh: active; Mtb UGM inh: 0

What do the screens show for `Cc1cc(C)nc(Sc2ccc(C=O)cc2[N+](=O)[O-])n1`?
GDH-TPI counter: 1; Mtb betalactam: -4; Rv3671c protease: 5; RecA intein inh: 2; Mtb FBA inh: -3; Mtb UGM inh: -3

How did CC(C)NC(=O)C1(C)CCCN1C(=O)c1ccccc1Br (stereo not drawn) do in these assays?
GDH-TPI counter: 11; Mtb FBA inh: 1

What do the screens show for `Nc1[nH]c(=O)[nH]c(=O)c1N=Cc1ccccc1`?
GDH-TPI counter: 7; Mtb FBA inh: 43*

How did COc1ccc(/C=N/NC(=O)c2ccc3nc[nH]c3c2)cc1 do in these assays?
GDH-TPI counter: 13; Mtb betalactam: -5; Rv3671c protease: -2; RecA intein inh: -1; Mtb FBA inh: 1; Mtb UGM inh: 0

What do the screens show for `CC(C)OC(=O)c1c(N)n(CCCN2CCOCC2)c2nc3ccccc3nc12`?
GDH-TPI counter: 12; Mtb betalactam: -7; Rv3671c protease: -2; RecA intein inh: -213; Mtb FBA inh: 147*; Mtb UGM inh: 0

How did COc1ccc(C(=O)/C=C\N2CCOCC2)cc1 do in these assays?
GDH-TPI counter: 33*; Mtb betalactam: -11; Rv3671c protease: 6; RecA intein inh: -3; Mtb FBA inh: -1; Mtb UGM inh: 1

Results for CCOC(=O)c1ccccc1NS(=O)(=O)c1ccc(OCC)cc1 ?
GDH-TPI counter: -4; Mtb betalactam: -9; Rv3671c protease: -5; RecA intein inh: 10; Mtb FBA inh: 1; Mtb UGM inh: 0

How did CCC1(c2ccc(F)cc2)NC(=O)N(CC(=O)N(C)C2CCS(=O)(=O)C2)C1=O (stereo not drawn) do in these assays?
GDH-TPI counter: 13; Mtb betalactam: -13; Rv3671c protease: 4; RecA intein inh: 1; Mtb FBA inh: 0; Mtb UGM inh: 5

How did COc1ccc(-c2ccc(C(=O)Nc3ccc(C(C)C)cc3)c3occc23)c(C)c1 do in these assays?
GDH-TPI counter: 20; Mtb FBA inh: 1

Results for Cc1cc([N+](=O)[O-])ccc1NC(=O)C(C)NC1CCCCC1 (stereo not drawn) ?
GDH-TPI counter: -6; Mtb betalactam: -5; Rv3671c protease: 3; RecA intein inh: 1; Mtb FBA inh: 3; Mtb UGM inh: -1

How did CCN(CC)S(=O)(=O)c1cccc(C(=O)OCC(=O)NCCN2C(=O)CSC2=O)c1 do in these assays?
GDH-TPI counter: -1; Mtb betalactam: -2; Rv3671c protease: 3; Mtb FBA inh: -2; Mtb UGM inh: -1

How did O=c1oc(-c2ccccc2)cc(Cl)c1Cl do in these assays?
GDH-TPI counter: 17; Mtb betalactam: 87; Rv3671c protease: -12; RecA intein inh: 47*; Mtb FBA inh: 12; Mtb UGM inh: 0

Results for CCNC(=O)/C(C#N)=C/c1c(N(Cc2ccccc2)Cc2ccccc2)nc2ccccn2c1=O ?
GDH-TPI counter: 15; Mtb betalactam: 3; Rv3671c protease: 5; RecA intein inh: 9; Mtb FBA inh: 3; Mtb UGM inh: 0

Results for CCN(CC(=O)Nc1ccc(NC(C)=O)cc1)C(=O)/C=C/c1ccc(C)o1 ?
GDH-TPI counter: 35*; Mtb betalactam: 1; Rv3671c protease: 9; Mtb FBA inh: 1; Mtb UGM inh: 3

What do the screens show for `Cc1ccc(C(=O)NCCCNC(=O)COc2ccc(C)c(C)c2)cn1`?
GDH-TPI counter: 5; Mtb betalactam: -3; Rv3671c protease: -8; RecA intein inh: 1; Mtb FBA inh: 5; Mtb UGM inh: 1

Results for COc1cc(Br)c(C2C(C#N)=C(N)Oc3n[nH]c(-c4cccnc4)c32)cc1OC (stereo not drawn) ?
GDH-TPI counter: -5; Mtb betalactam: -6; Rv3671c protease: -4; RecA intein inh: 57*; Mtb FBA inh: -5; Mtb UGM inh: 2

Compound activity (PubChem BioAssay)
